TDP1 block: TDP1 (human) enzyme inhibition | Q9NUW8 | recombinant TDP1, AlphaScreen DNA substrate cleavage | Potency, µM (titrated, usually from 130 µM), most hits filed as inhibitors | 350,000 tested, 0.28% active; note: nearly all actives have a fitted effect of over 40% in size
Target sequence (Q9NUW8 whole entry, looked up): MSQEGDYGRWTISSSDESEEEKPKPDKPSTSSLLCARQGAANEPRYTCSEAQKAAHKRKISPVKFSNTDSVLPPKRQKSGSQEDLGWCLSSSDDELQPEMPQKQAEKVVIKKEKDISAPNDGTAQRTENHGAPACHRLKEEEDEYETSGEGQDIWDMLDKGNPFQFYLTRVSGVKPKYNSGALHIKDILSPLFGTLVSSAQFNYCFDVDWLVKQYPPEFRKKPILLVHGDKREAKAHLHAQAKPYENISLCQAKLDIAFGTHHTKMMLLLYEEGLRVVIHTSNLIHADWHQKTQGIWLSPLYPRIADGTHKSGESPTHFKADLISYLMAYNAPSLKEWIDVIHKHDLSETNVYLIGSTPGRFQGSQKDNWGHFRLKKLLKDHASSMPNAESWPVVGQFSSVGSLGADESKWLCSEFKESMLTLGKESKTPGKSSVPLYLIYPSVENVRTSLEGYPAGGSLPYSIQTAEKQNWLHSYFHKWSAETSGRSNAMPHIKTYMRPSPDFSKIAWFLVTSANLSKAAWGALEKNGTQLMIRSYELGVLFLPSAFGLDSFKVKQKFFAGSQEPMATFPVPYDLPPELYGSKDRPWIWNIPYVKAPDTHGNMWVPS
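Enzyme-compound mixtures sat 15 min at room temperature, followed by a 5 min reaction with 15 nM final substrate and 10 min with AlphaScreen beads. Recombinant human Tdp1 was used at 1 nM final.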
TDP1 cell CPT: growth inhibition of DT40 Tdp1-/-;hTDP1 cells with camptothecin (screen for TDP1 inhibitors). chicken DT40 Tdp1-/-;hTDP1 cells + 20 nM CPT, ATP luminescence, 48 h. Potency, µM (series often up to 46.2 µM), usual class: inhibitors. 420,000 tested, 12% active. AID 686979; note: nearly all actives have a fitted effect of over 55% in size
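Cell growth measured by CellTiter-Glo luminescence after a minimum 48 h, 37 C compound exposure with 20 nM CPT in Tdp1-knockout DT40 cells stably expressing hTDP1, seeded 400/well; qHTS titration format.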
HepG2 viability: counter-screen for TGF-b inhibitors: cytotoxicity in HepG2 cells | 410,000 tested, 0.76% active | Potency, µM (series often up to 46.1 µM), actives largely listed as cytotoxic | HepG2 CAGA-GFP viability, ATP luminescence, 18 h
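HepG2 CAGA-GFP cells (1000/well, DMEM with 1% FBS) received compound, then TGF-beta at 500 pg/mL final, and were incubated 18 hours at 37 degrees C. Viability was read by CellTiter-Glo luminescence. Media-only wells were set as complete cell-killing and DMSO as no toxicity.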
TGFb inhibitor: blocks TGF-b signaling; HepG2 CAGA-GFP TGF-b/SMAD3 reporter, GFP fluorescence, 18 h; TGF-beta stimulated, 500 pg/mL final; Potency, µM (highest dose often 46.1 µM), usual class: inhibitors; 410,000 tested, 1.2% active; note: nearly all actives have a fitted effect of over 65% in size
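HEPG2 CAGA-GFP reporter cells (1000/well, DMEM with 1% FBS) received compounds, then recombinant TGF-beta at 500 pg/mL final for 18 hours at 37 degrees C. Per-cell GFP summed per well was normalised to unstimulated and stimulated DMSO controls before curve fitting.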
IL-1B inflam inh: inflammasome signaling inhibition, IL-1 beta readout | THP-1 LPS/ATP IL-1B secretion, AlphaLISA, 16 h; stronger effect = lower value | AID 743279 | activity change, % at 57.5 µM | 360,000 tested, 4.7% active; in the data active = activity change below about -50%; inconclusive = mostly about -30% to -49%
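Secreted IL-1B measured by AlphaLISA bead assay after 16 h compound exposure of THP-1 cells; compounds (final up to 57.5 uM) added 1 h before LPS (250 ng/mL) and ATP (1.25 mM) stimulation; lower signal means less secretion.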
DT40 TDP1 no CPT: qHTS for Inhibitors of human tyrosyl-DNA phosphodiesterase 1 (TDP1): qHTS in cells in absence of CPT; DT40 Tdp1-/- hTDP1 cells, no CPT, ATP luminescence, 48 h; Potency, µM (doses to about 46.2 µM), actives largely listed as inhibitors; 420,000 tested, 15% active; note: nearly all actives have a fitted effect of over 55% in size
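A cellular qHTS used chicken DT40 cells lacking endogenous Tdp1 but carrying stably transfected human TDP1. Compounds were applied without camptothecin, and cell growth kinetics were judged by ATP-dependent luminescence after ≥48 hr.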
A number is an active result; – = inactive; ? = inconclusive; · = not tested or not shown; [ ] = dose if it differs, or a comment. Shown are actives, neighbours in structure and some others; about 18% of the full set was active somewhere. Unless noted, calls come from the whole dose curve; as a rule, active = well fitted curve in the direction sought with a large enough effect; inconclusive = small, poorly fitted or top-dose-only effect, or another doubt; inactive = no such curve, though single readings can be large; an effect the other way counts as inactive or inconclusive.

SMILES | TDP1 block | TDP1 cell CPT | HepG2 viability | TGFb inhibitor | IL-1B inflam inh | DT40 TDP1 no CPT
O=C(Cc1cccc(F)c1F)NC1CCCN(Cc2ccc(Cl)cc2)C1 (configuration not stated) | · | ? | – | – | ? | ?
O=CC(O)C1OC(=O)C(O)C1O (configuration not stated) | · | – | – | – | – | –
CCCCn1c(=O)[nH]c(=O)c2c1nc(-c1ccc(OCCC)c(OCC)c1)n2CCOC | – | – | – | – | – | ?
O=C(N/N=C1/C[C@@H](O)[C@@H](O)[C@@H]2[C@@H]3C(=O)N(Cc4ccccc4)C(=O)[C@H]3CC[C@H]12)OCc1ccccc1 | –[21 µM] | · | · | · | · | ·
CCOc1ccc(S(=O)(=O)n2cnc3ccccc32)cc1 | · | ? | – | – | – | ?
c1ccc2c(c1)ncn2CCCCOc1ccc2c(c1)CCC2 | – | ? | – | – | – | 29.1µM
Cc1ccc(C)c(N2CCN(C(=O)CCCN3C(=S)NC(C)(C)CC3C)CC2)c1 (configuration not stated) | – | 18.4µM | – | ? | – | 10.3µM
Cc1cc(C)c(S(=O)(=O)Nc2ccccc2C(F)(F)F)c(C)c1 | – | – | · | · | · | –
COC(=O)CN(c1ccccc1)S(=O)(=O)c1cc(Br)ccc1OC | – | – | – | – | – | –
COC(=O)c1cnc(Nc2nc(C(N)COCc3ccccc3)cs2)nc1C(F)(F)F (configuration not stated) | · | ? | – | ? | – | 14.6µM
COc1cc(C2c3cc4c(cc3C3OC(=O)C2C3CO)OCO4)cc(OC)c1OC (configuration not stated) | · | 0.01µM | – | – | – | 0.016µM
Cc1ccc(-c2ccc(CCC(=O)O)o2)cc1 | – | – | – | – | – | –
CSCC(=O)NC1CCCc2c1cnn2-c1ccc(C)c(C)c1 (configuration not stated) | – | – | – | – | – | ?
Cc1ccccc1SCC(=O)OCC(=O)NCCNC(=O)COC(=O)CSc1ccccc1C | –[0.505 µM] | – | – | – | – | –
CCN1C(=O)[C@H]2[C@H]3[C@H](O)[C@H](O)C/C(=N/O[C@@H]4O[C@H](COC(C)=O)[C@@H](OC(C)=O)[C@H](OC(C)=O)[C@H]4OC(C)=O)[C@@H]3CC[C@@H]2C1=O | –[21 µM] | · | · | · | · | ·
COc1cc(C(=O)OC(C)CN2C(C)CCCC2C)cc(OC)c1OC (configuration not stated) | – | – | – | – | – | –
COc1ccc(-c2c(-c3ccccc3)c(C(=O)C(=O)NCCCN(C)C)n3ccc4cc(OC)c(OC)cc4c23)cc1OC | · | 3.3µM | – | ? | – | 18µM
C=CCn1c(C)cc(C(=O)CSc2nc3ccccc3o2)c1C | – | 16.4µM | – | – | -80.5 | ?
COc1ccc(CCC(=O)N2CCN(S(=O)(=O)c3ccc(C)cc3)CC2)cc1 | – | – | – | – | – | –
COc1cc([N+](=O)[O-])ccc1NC(=O)COC(=O)c1c[nH]c(=O)[nH]c1=O | – | – | – | – | – | –
CC(C)(C)c1ccc(CSc2nc3c(c(=O)[nH]2)CCCC3)cc1 | – | ? | – | – | · | ?
O=C1c2cccc3c([N+](=O)[O-])ccc(c23)C(=O)N1c1ccc(Cl)cn1 | – | 3.3µM | – | – | -92 | 3.7µM
O=c1[nH][nH]c2c1[C@H](CCc1cccc(Cl)c1)O[C@H](CCc1ccccc1)C2 | · | ? | · | · | – | 18.4µM
CCOC(=O)C1=C(CSc2nc(-c3ccncc3)ccc2C#N)OC(N)=C(C#N)C1c1ccc(OC)cc1 (configuration not stated) | – | ? | – | – | – | 16.4µM
COC(=O)c1cc(C(C)=O)c(C)[nH]c1=O | – | – | – | – | – | –
SMILES | TDP1 block | TDP1 cell CPT | HepG2 viability | TGFb inhibitor | IL-1B inflam inh | DT40 TDP1 no CPT
NC(=O)Nc1cc(Cl)ccc1Cl | – | – | – | – | – | –
Cc1ccc(NC(=O)c2ncc(Cl)c(Cl)c2Cl)cc1C | – | ? | – | – | – | ?
NCC(=O)N[C@@H](CCCN=C(N)N)C(=O)NCC(=O)N[C@@H](CC(=O)O)C(=O)N[C@@H](CO)C(=O)O | – | · | · | · | · | ·
CCOc1ccc(C(=O)COC(=O)Cc2n[nH]c(=O)c3ccccc23)cc1 | · | 0.92µM | – | – | – | 0.73µM
COC(=O)CCn1c(C)cc(C(=O)COc2ccccc2C(N)=O)c1C | – | 21µM | – | – | -99 | 23µM
OC[C@@H]1CN(Cc2ccc(F)cc2)C[C@H](n2cnc3c(NCc4ccc(F)cc4)ncnc32)O1 | · | ? | – | – | – | ?
O=C(Cn1c(=O)n(-c2cccc(Cl)c2)c(=O)c2sc3ccccc3c21)N1CCCC1 | – | ? | – | – | · | 14.6µM
COc1ccc(CN2C[C@@H](CO)O[C@@H](n3cnc4c(N5CCN(c6ccccc6)CC5)ncnc43)C2)cc1 | · | ? | – | – | – | 16µM
Cc1cc([N+](=O)[O-])nn1CC(=O)N/N=C/c1ccc(O)cc1O | – | 8.2µM | – | – | – | 6.51µM
Cc1ccc(N(C(=O)CNC(=O)c2ccco2)C(C(=O)NC2CCCCC2)c2cccnc2)cc1 (configuration not stated) | – | – | – | – | – | –
CCc1ccc(O)c(N=Cc2cccc(C)c2O)c1 | – | 21µM | – | ? | – | 21µM
O=C(c1ccc2c(c1)OCO2)N1CCN(c2cccc(C(F)(F)F)c2)CC1 | – | 18µM | – | – | – | 21µM
Cc1ccc(NC(=O)NC2CCCc3ccccc32)cc1 (configuration not stated) | – | – | – | – | – | –
COc1cccc(CNc2nc(NC(C)C)nc3ccsc23)c1 | · | 23µM | – | – | – | ?
O=C(Nc1cccc2ncccc12)c1ccc(-c2ccc(Br)cc2)o1 | – | 18µM | – | – | – | 23µM
CCOC(=O)C1(Cc2ccccc2)CCN(Cc2cccc(OC)c2O)CC1 | – | ? | – | – | -50.1 | ?
Cc1cccc(Cn2cc(C(=O)Nc3ccc(F)c(C(F)(F)F)c3)ccc2=O)c1 | – | 23µM | – | ? | · | 15µM
